From the supplement of paper PMC6555819 come the findings set out here.

In the first assay the test system is PXR:RXRa (NR concentration 270 nM, RXRa partner concentration 90 nM). In words: PBM binding z-score (relative to random genomic background probes); higher = stronger binding; sequences stand for … in GC…GCGATTGACAGCGTAGAATGAAGG
In outline:
(§1)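 The probes on custom Agilent 4×180K protein-binding microarrays were double-stranded, with 34-nt variable regions bearing direct-repeat seeds, single-nucleotide variants, half-site ablations and random human genomic background sequences. Incubation lasted 1 h with ligand-free nuclear receptor dimers in PBS pH 7.4, 2% milk, 0.02% Triton X-100, 1 mM DTT, 0.2 mg/mL BSA and 0.4 mg/ml salmon testes DNA. Antibodies against each partner (one per run) detected bound dimers, and fluorescence scans were regression-normalized. Binding z-scores take the random background probes as reference.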
The sequence CGAACTAGGTCCTCCAGGACAGTGAATACATTGA gave a PBM binding z-score of -0.555.
As to TCAAGTAGGTTACCAATGGGGCATTCAGCTTTCT, the PBM binding z-score was 0.326.
In turn, GCTGTTAGGTCAACTGATGGTCAGCTAAAGCTCG came in with a PBM binding z-score of 2.32.
The sequence TCATATAGGTAAACAGGTGCAAGTCCGTAAGTTA came in with a PBM binding z-score of 1.33.
Consider TCTTGTAGATCAATAGAGGATAAGAAAGTGCGCT, for which the PBM binding z-score was 0.475.
As to TTACCAGGGTGAAGGTCGTTGATCCCTCTGTAGA, the PBM binding z-score turned out to be 1.6.
Still for that read-out and setting: in the case of GCTAGCAGGCCATTTTGGTCACTCAATGACGGGC it was -0.775; in that of CGTCCAAGGTCAATGCTAGGTCAGTGTAAGCATT, 4.83.
The sequence TATACAGCGTCAAAGGCCAGAGTACGAATGTCGA displayed a PBM binding z-score of -0.442.
Consider ATCTCGAGGTAAAGTTCAGTGAAAGATCGATAGA, for which the PBM binding z-score came to 2.17.
As to CATACAGGGTCAGCTAGGCCAGTGTAGGGACGGC, the PBM binding z-score was determined as 1.78.
The sequence ATATGTAGGTTATCGCGTCATTCAGTTTGCGCAT had a PBM binding z-score of 0.655.
CCGACTGGGGTAAAGGTTACCATACTCAGTACGA: the PBM binding z-score was 1.93.
On to TAGCCTAGGTCATGCGGGCCAGGATAGTGTCGGC, for which the PBM binding z-score is 1.29.
Same read-out and setting: the result for CCTAGTAGGTCAAGGTCACACACGCTATAGGTAC reads 4.96; that for TCGAGTAGGTTACCATTGGGGCATTCAGCTTTCT, 0.0838; that for TTACCAAGGTGGGCTGAGGTCGTTGATCCAACTC, 2.86.
The sequence AGAATGACGTTATACGTAGATCAGGGAAGAAAGT registered a PBM binding z-score of -0.696.

The subject of the next assay is PXR homodimer (NR concentration 270 nM). The assay is described as above. In outline:
as §1
CCTAGCAGGCCAATCTGGGTGACTCAAGGCTTGA registered a PBM binding z-score of -0.777.
Take CGAACTAGGTCAGAACTGGACAGTGAAGGATGAT: the PBM binding z-score was -0.282.
GGAACGAGGGCATTCGAGTTGATGGCATGGCGAT had a PBM binding z-score of 1.55.
Regarding TCAGACAGGTGAAGGTAACTCCGGTACGCAGTCG, the PBM binding z-score was -0.04.
Take CGTCCCAGGTCAATGCTAGGTCAGTGAAAGCATT: the PBM binding z-score is 0.306.
Still for that read-out and setting: the result for TCATATAGGTAAACAGGTGGAAGTCCGTAAGTTA reads 0.859.
With CCAGACAGGTGAAAGGTAACCCAGTCTGGTACGC, the PBM binding z-score is -0.254.
The sequence CTACCAAGCTGAACAAGGTCGTTGATTACTATTC returned a PBM binding z-score of 1.02.
Same read-out and setting: the result for GGAACGAGGGCGTTCGAGTTGATAGCATGGCGAT reads 0.811; that for CAGCCTAGGTCTGGGCCAGTATAGGAGGAACGTT, -0.644.
Same read-out and setting: the result for GGAGACAGGTGAAACGCAGGTAACTCAGGGTGGC reads -0.332; that for TAGCCTAGGTCATGGGCCGGTATACCACGCGAAC, -0.488.
Still for that read-out and setting: in the case of CAAACTCGGTCACAGAGGTCAAAGTCCGTGCGTA it was 8.31.
In the case of CCTACTGCGCCACGAAAGGTCATTGATTCAGTGA, the PBM binding z-score is 2.88.
Sequence GCGTACGGGTCAAAGGTTATAGCATGAATAGAAT displayed a PBM binding z-score of 0.08.
As to CCATACGGGTCACGAGGTTATAGCACGACGAGCG, the PBM binding z-score was found to be 0.355.
TCATATAGGTAAATGCTAGGTGAAATTCCGATCT displayed a PBM binding z-score of 0.241.
Still for that read-out and setting: the result for CGAACGAGGGGATGAGTTGATAGCAAATGCCGAT reads 0.00406; that for GCATATAGGTGATACAAGGTGAAAGTCCGATTGT, -0.00117.
On to CCGACTGCGGCAAAGGTTACCATACTCAGTACGA, for which the PBM binding z-score was -0.16.
On the same count and under the same terms, in the case of ACTATTAGTTGTGACGAGGGCAACCGATAGGTTG it was -0.0621; in that of TCGAGTAGGTTACCAATGGGGCATTCCGCTTTCT, -1.08; in that of CGAACTAGGTCCTCCAGGACAGTGAATACATTGA, -0.316.
On the same count and under the same terms, in the case of TCAAGTAGGTTACCAATGGGGCATTCAGCTTTCT it was -0.278; in that of GCTGTTAGGTCAACTGATGGTCAGCTAAAGCTCG, -0.291; in that of TCATATAGGTAAACAGGTGCAAGTCCGTAAGTTA, 0.685.
On to TCTTGTAGATCAATAGAGGATAAGAAAGTGCGCT, for which the PBM binding z-score was found to be 0.185.
TTACCAGGGTGAAGGTCGTTGATCCCTCTGTAGA registered a PBM binding z-score of 0.104.
Sequence GCTAGCAGGCCATTTTGGTCACTCAATGACGGGC showed a PBM binding z-score of -0.836.
Sequence CGTCCAAGGTCAATGCTAGGTCAGTGTAAGCATT had a PBM binding z-score of 2.1.
Still for that read-out and setting: in the case of TATACAGCGTCAAAGGCCAGAGTACGAATGTCGA it was -0.0905.
Turning to ATCTCGAGGTAAAGTTCAGTGAAAGATCGATAGA, the PBM binding z-score turned out to be 1.44.
Consider CATACAGGGTCAGCTAGGCCAGTGTAGGGACGGC, for which the PBM binding z-score was -0.247.
For ATATGTAGGTTATCGCGTCATTCAGTTTGCGCAT, the PBM binding z-score was 0.292.
Consider CCGACTGGGGTAAAGGTTACCATACTCAGTACGA, for which the PBM binding z-score is -0.316.
For TAGCCTAGGTCATGCGGGCCAGGATAGTGTCGGC, the PBM binding z-score is -0.269.
The sequence CCTAGTAGGTCAAGGTCACACACGCTATAGGTAC displayed a PBM binding z-score of 1.81.
In turn, TCGAGTAGGTTACCATTGGGGCATTCAGCTTTCT registered a PBM binding z-score of -0.677.
In turn, TTACCAAGGTGGGCTGAGGTCGTTGATCCAACTC registered a PBM binding z-score of 0.257.
Same read-out and setting: the result for AGAATGACGTTATACGTAGATCAGGGAAGAAAGT reads 0.0404.

Another assay concerns RARa:RXR (NR concentration 270 nM, RXRa partner concentration 90 nM). Described as above. In outline: as §1
Consider CCTAGCAGGCCAATCTGGGTGACTCAAGGCTTGA, for which the PBM binding z-score amounted to 0.391.
As for CGAACTAGGTCAGAACTGGACAGTGAAGGATGAT, the PBM binding z-score is 0.591.
GGAACGAGGGCATTCGAGTTGATGGCATGGCGAT returned a PBM binding z-score of 0.115.
Take TCAGACAGGTGAAGGTAACTCCGGTACGCAGTCG: the PBM binding z-score was 0.651.
Sequence CGTCCCAGGTCAATGCTAGGTCAGTGAAAGCATT showed a PBM binding z-score of 4.72.
As to TCATATAGGTAAACAGGTGGAAGTCCGTAAGTTA, the PBM binding z-score was determined as 0.577.
On to CCAGACAGGTGAAAGGTAACCCAGTCTGGTACGC, for which the PBM binding z-score amounted to 1.53.
Sequence CTACCAAGCTGAACAAGGTCGTTGATTACTATTC registered a PBM binding z-score of 1.31.
For the sequence GGAACGAGGGCGTTCGAGTTGATAGCATGGCGAT, the PBM binding z-score came out at 0.317.
In turn, CAGCCTAGGTCTGGGCCAGTATAGGAGGAACGTT returned a PBM binding z-score of -0.724.
For the sequence GGAGACAGGTGAAACGCAGGTAACTCAGGGTGGC, the PBM binding z-score came to 0.137.
Turning to TAGCCTAGGTCATGGGCCGGTATACCACGCGAAC, the PBM binding z-score is 2.94.
The sequence CAAACTCGGTCACAGAGGTCAAAGTCCGTGCGTA returned a PBM binding z-score of 6.39.
The same measure, in the same setting: in the case of CCTACTGCGCCACGAAAGGTCATTGATTCAGTGA it was 5.88.
In the case of GCGTACGGGTCAAAGGTTATAGCATGAATAGAAT, the PBM binding z-score was found to be 8.62.
For the sequence CCATACGGGTCACGAGGTTATAGCACGACGAGCG, the PBM binding z-score is 5.93.
On the same count and under the same terms, in the case of TCATATAGGTAAATGCTAGGTGAAATTCCGATCT it was 0.848.
Take CGAACGAGGGGATGAGTTGATAGCAAATGCCGAT: the PBM binding z-score is -0.399.
As to GCATATAGGTGATACAAGGTGAAAGTCCGATTGT, the PBM binding z-score was determined as 1.11.
For the sequence CCGACTGCGGCAAAGGTTACCATACTCAGTACGA, the PBM binding z-score was 2.57.
For the sequence ACTATTAGTTGTGACGAGGGCAACCGATAGGTTG, the PBM binding z-score is 0.536.
In the case of TCGAGTAGGTTACCAATGGGGCATTCCGCTTTCT, the PBM binding z-score stood at 0.186.
The same measure, in the same setting: the result for CGAACTAGGTCCTCCAGGACAGTGAATACATTGA reads -0.262; that for TCAAGTAGGTTACCAATGGGGCATTCAGCTTTCT, 0.518; that for GCTGTTAGGTCAACTGATGGTCAGCTAAAGCTCG, 3.69.
TCATATAGGTAAACAGGTGCAAGTCCGTAAGTTA registered a PBM binding z-score of 1.34.
Same read-out and setting: in the case of TCTTGTAGATCAATAGAGGATAAGAAAGTGCGCT it was 0.654.
On the same count and under the same terms, the result for TTACCAGGGTGAAGGTCGTTGATCCCTCTGTAGA reads 1.86.
GCTAGCAGGCCATTTTGGTCACTCAATGACGGGC gave a PBM binding z-score of -0.995.
Sequence CGTCCAAGGTCAATGCTAGGTCAGTGTAAGCATT had a PBM binding z-score of 5.95.
On the same count and under the same terms, in the case of TATACAGCGTCAAAGGCCAGAGTACGAATGTCGA it was -0.513; in that of ATCTCGAGGTAAAGTTCAGTGAAAGATCGATAGA, 1.34.
The sequence CATACAGGGTCAGCTAGGCCAGTGTAGGGACGGC registered a PBM binding z-score of 3.02.
Still for that read-out and setting: in the case of ATATGTAGGTTATCGCGTCATTCAGTTTGCGCAT it was 0.918; in that of CCGACTGGGGTAAAGGTTACCATACTCAGTACGA, 3.23.
In turn, TAGCCTAGGTCATGCGGGCCAGGATAGTGTCGGC showed a PBM binding z-score of 1.89.
Consider CCTAGTAGGTCAAGGTCACACACGCTATAGGTAC, for which the PBM binding z-score amounted to 5.14.
For the sequence TCGAGTAGGTTACCATTGGGGCATTCAGCTTTCT, the PBM binding z-score was found to be 0.409.
Take TTACCAAGGTGGGCTGAGGTCGTTGATCCAACTC: the PBM binding z-score was determined as 1.14.
The sequence AGAATGACGTTATACGTAGATCAGGGAAGAAAGT came in with a PBM binding z-score of -0.492.
